Consider 26 molecules from PubChem BioAssay (NCATS).

Assay [1] can be described thus: Primary qHTS for inhibitors of nuclear receptor binding SET domain protein 2 (NSD2) in an isogenic RCH-ACV NSD2 p.E1099K mutant (9B) (AID 1645876). For orientation: qHTS replaces the single test concentration by a dilution series.
A short description of assay [2]: Primary qHTS for inhibitors of nuclear receptor binding SET domain protein 2 (NSD2) in an RCH-ACV wild type WT cells (2C) (AID 1645877).

Molecules are shown by their SMILES. Inconclusive results are not listed. Values without a mark were called inactive. The source made the active and inactive calls. The call rests on the fitted dose curve; in most records, active means well fitted curve in the direction sought with a large enough effect; inconclusive means small, poorly fitted or top-dose-only effect, or another doubt; inactive means no such curve, though single readings can be large; an effect the other way counts as inactive or inconclusive.
Further: nearly all actives have a fitted effect of over 70% in size.
On the % scale 0 is the no-effect control and ±100 the full control effect.

For the molecule `C[C@H]1[C@H](C)CC[C@]2(C(=O)O)CC[C@]3(C(=O)O)C(=CCC4[C@@]5(C)CC[C@H](O[C@@H]6O[C@H](C)[C@@H](O)[C@H](O)[C@H]6O)C(C)(C)C5CC[C@]43C)[C@H]12` (some centres undefined), the Potency result in assay [1] and in assay [2] was “inactive” each time.
On to `OCC1OC(Oc2cc(O)c3c(c2)OC(c2ccc(O)cc2)C(O)C3)C(O)C1O` (centres undefined), for which the Potency entry in assay [1] and in assay [2] was “inactive” in each case.
As to `CC[C@H](/C=C/[C@@H](C)[C@H]1CC[C@H]2[C@@H]3CC=C4C[C@@H](O)CC[C@]4(C)[C@H]3CC[C@]12C)C(C)C`, the outcome in assay [1] and in assay [2] was “inactive [at 4.96 µM]” each time.
On to `CCN[C@@H]1C[C@H](N)[C@@H](O[C@H]2OC(CN)=CC[C@H]2N)[C@H](O)[C@H]1O[C@H]1OC[C@](C)(O)[C@H](NC)[C@H]1O`, for which the Potency result in assay [1] and in assay [2] was “inactive” each time.
For `CC1=C2C=C(CO)C(CO)CCC2(C)CCC1=O` (centres undefined), the Potency entry in assay [1] is “inactive”.
As for `CCC1CC2C(C)=CC3CCCCC3C2(C)C2(OC(=O)C(C)(O)OC2=O)O1` (centres undefined), the Potency entry in assay [1] and in assay [2] was “inactive” each time.
For `CC1(CO)CC[C@]2(C(=O)O[C@@H]3O[C@H](CO)[C@@H](O)[C@H](O)[C@H]3O)CC[C@]3(C)C(=CCC4[C@@]5(C)C[C@H](O)[C@H](O[C@@H]6OC[C@@H](O)[C@H](O)[C@H]6O)[C@@](C)(CO)C5CC[C@]43C)C2C1` (some centres undefined), in assay [1], the activity change, negative = viability loss was 1.64% [at 9.23 µM]. Moreover, in assay [2], the outcome is “inactive [at 9.23 µM]”.
Turning to `O=C(/C=C/c1ccccc1)OCC1=CC[C@@H]2C(C(=O)O)=CO[C@@H](O[C@@H]3O[C@H](CO)[C@@H](O)[C@H](O)[C@H]3O)[C@H]12`, the Potency entry in assay [1] and in assay [2] was “inactive” each time.
Consider `COC(=O)CC[C@@H](C)[C@H]1CC[C@H]2[C@@H]3CC(=O)[C@H]4C[C@H](OC(C)=O)CC[C@]4(C)[C@H]3CC[C@]12C`, for which the Potency result in assay [1] and in assay [2] was “inactive” throughout.
Consider `C=C1CC/C=C(/CO)C(=O)C[C@@H]2[C@@H]1CC2(C)C`, for which the Potency result in assay [1] and in assay [2] was “inactive” throughout.
For the molecule `C[C@@H]1O[C@@H](O[C@H]2[C@H](OC(=O)C34CCC5(C)C(=CCC6C7(C)CC(O)C(O[C@@H]8O[C@H](C(=O)O)[C@@H](O)[C@H](O)[C@H]8O)C(C)(C(=O)O)C7CCC65C)C3CC(C)(C)CC4O)O[C@H](C)[C@@H](O)[C@@H]2O)[C@H](O)[C@@H](O[C@@H]2OC[C@](O)(CO)[C@H]2O[C@@H]2O[C@H](CO)[C@@H](O)[C@H](O)[C@H]2O)[C@H]1O` (some centres undefined), the activity change, negative = viability loss in assay [1] was -24% [at 9.23 µM].
Regarding `NC(=O)[C@H]1CCCCc2c1[nH]c1ccc(Cl)cc21`, the Potency entry in assay [1] and in assay [2] was “inactive” each time.
With `CC1=CC(=O)CC(C)(CO[C@@H]2O[C@H](CO)[C@@H](O)[C@H](O)[C@H]2O)C1(O)/C=C/C(C)=C/C(=O)O` (some centres undefined), the Potency result in assay [1] and in assay [2] was “inactive” each time.
As to `COC1=CC(=O)O[C@@H](/C=C/c2ccccc2)[C@@H]1O`, the Potency entry in assay [1] and in assay [2] was “inactive” each time.
In the case of `CCOc1c2c(c(OCC)c3ccccc13)C(=O)N(c1ccc(CC(=O)NS(=O)(=O)c3ccccc3)cc1)C2`, the Potency result in assay [1] and in assay [2] was “inactive” each time.
On to `C/C(=C\CCC(C(=O)O)C1CCC2(C)C3=C(CCC12C)C1(C)CCC(=O)C(C)(C)C1CC3)C(=O)O` (centres undefined), for which, in assay [1], the Potency entry is “inactive”.
As to `CC1CCC2C(C)(C)C(O)CCC2(C)C12Cc1c(O)cc3c(c1O2)CN=C3N` (centres undefined), the Potency result in assay [1] and in assay [2] was “inactive” in each case.
Take `COC(=O)C1(Cc2ccc(O)cc2)OC(=O)C(OC)=C1c1ccc(O)cc1` (centres undefined): the Potency result in assay [1] and in assay [2] was “inactive” each time.
For `O=C(/C=C/c1ccc(O)cc1)O[C@H]1[C@@H]2C=CO[C@@H](O[C@@H]3O[C@H](CO)[C@@H](O)[C@H](O)[C@H]3O)[C@@H]2[C@@]2(CO)O[C@@H]12`, the Potency result in assay [1] and in assay [2] was “inactive” throughout.
In the case of `C=CC(C)(O)CC/C=C(\C)C(=O)OC1CC2(C(=O)O)CCC3(C)C(=CCC4C5(C)CCC(OC6OC(COC7OCC(O)C(O)C7O)C(O)C(OC7OCC(O)C(O)C7O)C6OC6OC(CO)C(O)C(O)C6OC6OCC(O)C(O)C6O)C(C)(C)C5CCC43C)C2CC1(C)C` (centres undefined), in assay [1], the activity change, negative = viability loss was -9.57% [at 9.23 µM]. Besides, the activity change, negative = cell killing in assay [2] was -5.78% [at 9.23 µM].
With `C[C@H](NCc1ccc(OCc2ccccc2F)cc1)C(N)=O`, the Potency entry in assay [1] and in assay [2] was “inactive” in each case.
For the molecule `COC(=O)C1C(c2ccc(O)cc2)C(C(=O)OC)C1c1ccc(O)cc1` (centres undefined), the Potency result in assay [1] and in assay [2] was “inactive” in each case.
For `COc1cc(/C=C/CO)ccc1O[C@@H]1O[C@H](CO)[C@@H](O)[C@H](O)[C@H]1O`, the Potency result in assay [1] and in assay [2] was “inactive” each time.
As for `COC1=CC(=O)O[C@@H](CCc2ccccc2)[C@@H]1O`, the Potency entry in assay [1] and in assay [2] was “inactive” each time.
Take `CCC[C@@H]1C[C@@H](C(=O)N[C@@H]([C@H]2O[C@H](SC)[C@H](O)[C@@H](O)[C@@H]2O)[C@@H](C)O)N(C)C1`: the Potency result in assay [1] and in assay [2] was “inactive” throughout.
With `C=CCc1ccc(O[C@@H]2O[C@H](CO[C@@H]3O[C@@H](C)[C@H](O)[C@@H](O)[C@H]3O)[C@@H](O)[C@H](O)[C@H]2O)cc1`, the Potency result in assay [1] and in assay [2] was “inactive” each time.
